Laboratory results: PubChem BioAssay AID2685 (National Center for Advancing Translational Sciences (NCATS), 2010)
Out of some 320,000 compounds screened, about 2,100 (0.66%) were called active. About 53% were inconclusive and are not listed. This is one part of a sample in which actives are shown more often than they occur. Calls come from the whole dose curve; as a rule, active = well fitted inhibition curve with a large enough effect in the signal ratio, with a control signal flat (not every such curve was filed as active); inconclusive = small, poorly fitted or top-dose-only effect, or effect the other way, or a change in a side signal; inactive = flat fitted curve, though single readings scatter; the % refers to the signal ratio.

Assay: qHTS Assay for Lipid Storage Modulators in Drosophila S3 Cells;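 for cell number change: cells counted by Cell Tracker Red CMTPX staining in the red channel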; for lipid storage change, negative = inhibition: % is set by controls: 0 for no effect and ±100 for the full control effect
Details: BODIPY lipid droplet fluorescence, 18-24 h, cells fed with added oleic acid; cell number change: measured here: cell count max response; series mostly up to 46.1 µM
Procedure, shortened: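 Drosophila S3 cells loaded with oleic acid (400 uM, as added) and compounds at several concentrations; lipid droplets imaged by 488-nm laser-scanning cytometry, 500–530 nm intensity and object ratio to cell channel. Percent activity normalized to 20 uM Triacsin C.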
Potency is the fitted concentration of half-maximal effect.

Row | SMILES | Potency | cell number change | outcome | lipid storage change, negative = inhibition
1 | COC(C(=O)Nc1ccnn1C1CCN(Cc2nccs2)CC1)c1ccccc1 (stereo not drawn) | 18.4 µM (active) | -27.2% |  | 
2 | C[C@H](NC(=O)[C@H]1N2C(=O)c3ccccc3C2SC1(C)C)C(=O)N1CCC[C@H]1C(=O)O (stereo partly drawn) | inactive |  |  | 
3 | N#Cc1cc(N2CCCCC2)c([N+](=O)[O-])cc1C#N | inactive | -3.02% |  | 
4 | Nc1ncc2c(n1)CCN(c1ccc([N+](=O)[O-])cc1)C2 | 23.1 µM (active) | -20.7% |  | 
5 | COc1ccc(CCNC(=O)COc2ccc(S(=O)(=O)NC(C)C)cc2Cl)cc1OC | inactive |  |  | 
6 | COc1ccc(C(=O)CSc2nnc(CNC(=O)c3ccccc3F)n2C)cc1OC | inactive | 0.87% |  | 
7 | Cc1ccc(C(C)C)c(OCC(=O)NNC(=O)CC2OC(=O)c3ccccc32)c1 (stereo not drawn) |  |  | inactive [at 0.0737 µM] | 
8 | CSc1cccc(NC(=O)N2CCc3ccc(NC(=O)c4ccccn4)cc3C2)c1 | inactive | -11.2% |  | 
9 | CC(C)(C)c1ccc(/C=C/C(=O)O)s1 | inactive | 0.873% |  | 
10 | COc1ccc(CNC(=S)Nc2ccccc2)cc1Cl | inactive | 0.106% |  | 
11 | COc1cccc(C2CCCN2Cc2nc(CC3CC3)no2)c1 (stereo not drawn) | inactive | -10.7% |  | 
12 | O=C(CCC(=O)NNC(=O)COc1ccc(Br)cc1)NCc1ccccc1 | inactive | 6.5% |  | 
13 | COc1ccccc1NC(=O)C1=C(C)Nc2nc(CCCO)nn2C1c1ccc2c(c1)OCO2 (stereo not drawn) | inactive | -2.99% |  | 
14 | Nc1nc2ccc(Oc3ccccc3)cc2s1 | inactive | -7.07% |  | 
15 | CC(C)(C)c1nnc(NC(=O)c2ccc3c(c2)OCO3)s1 | inactive | 5.88% |  | 
16 | O=C(NCC(c1ccccc1)N1CCCC1)C1CCN(C(=O)Nc2ccccc2)CC1 (stereo not drawn) | inactive | -22% |  | 
17 | O=C(Nc1ccc(S(=O)(=O)N2CCOCC2)cc1)c1ccccc1 | inactive | -4.33% |  | 
18 | Cc1ccc(S(=O)(=O)Nc2c(O)c3ccccc3oc2=O)cc1C | inactive | 6.35% |  | 
19 | CCOc1ccc(NC(=S)N2CCC(c3nc4ccccc4[nH]3)CC2)cc1 | inactive | 0.472% |  | 
20 | C=CCNC(=O)c1onc(CSc2nc3ccccc3[nH]2)c1C(=O)NCC=C | inactive | -6.29% |  | 
21 | CCOc1ccc(CNC(=O)C(C)n2nc(C)c3c(C)n(-c4ccccc4)nc3c2=O)cc1 (stereo not drawn) | inactive |  |  | 
22 | CC12CCC(c3c(C(=O)O)nn(-c4ccccc4)c31)C2(C)C (stereo not drawn) | inactive | 7.24% |  | 
23 | N#Cc1cccc(S(=O)(=O)Nc2c(NC3CCCCC3)c3ccccc3oc2=O)c1 | inactive | -28.3% |  | 

Row | SMILES | Potency | cell number change | outcome | lipid storage change, negative = inhibition
24 | C/C(CC(=O)Nc1cccc(C(F)(F)F)c1)=N\NC(=O)c1ccncc1 | 4.61 µM (active) | -7.89% |  | 
25 | O=C(O)CSc1nnc(-c2ccc(Cl)cc2Cl)n1-c1ccccc1 | inactive | 9.07% |  | 
26 | Cc1ccc(CN2CCN(Cc3cnc(N4CCOCC4)s3)CC2CCO)cc1 (stereo not drawn) | inactive | -2.17% |  | 
27 | CSc1ncc2c(n1)-c1cc(C)ccc1SC2 | inactive | -11.4% |  | 
28 | Cc1ccccc1N(Cc1cc(=O)[nH]c2ccccc12)C(=O)CCl | inactive | 13.2% |  | 
29 | COc1ccccc1NC(=O)c1sc(Cl)nc1C | inactive | 1.65% |  | 
30 | O=[N+]([O-])c1cccc(/C=N/NS(=O)(=O)c2ccccc2)c1 | inactive | -12.3% |  | 
31 | O=c1oc2ccccc2c(N2CCCCC2)c1CN1CCCC1 | inactive | 20.3% |  | 
32 | COc1ccc(-n2c(-c3cccc(C)c3[N+](=O)[O-])n[nH]c2=S)cc1 | inactive | 2.37% |  | 
33 | CN(C)c1ccc(CN(C(=O)c2cccs2)C2CCS(=O)(=O)C2)cc1 (stereo not drawn) | inactive | 15.9% |  | 
34 | Cc1ccc(-c2nc(C#N)c(NCCN3CCCCC3)o2)cc1 | inactive | 1.25% |  | 
35 | CCOC(=O)c1c(SCC(=O)Nc2nc(C)cs2)nc(=O)[nH]c1C | 13 µM (active) | 11.9% |  | 
36 | COc1cc([N+](=O)[O-])ccc1NC(=O)CC1SC(=Nc2ccc(F)cc2)N(CCC2=CCCCC2)C1=O (stereo not drawn) | 23.1 µM (active) | -22.5% |  | 
37 | Cc1cc(C)c(C)c(OCCN2CCOCC2)c1 | inactive | -23.8% |  | 
38 | O=C(COc1ccc([N+](=O)[O-])cc1)Nc1ccc(N2CCN(C(=O)c3ccco3)CC2)cc1 | 2.06 µM (active) | -6.49% |  | 
39 | CCc1ccc(-c2cc(C)no2)cc1S(=O)(=O)Nc1ccccn1 | inactive | -19.5% |  | 
40 | Cc1ccc(NC(=S)N2CCC(C(N)=O)(N3CCCCC3)CC2)c(C)c1 | inactive | -4.08% |  | 
41 | Cc1noc(C)c1S(=O)(=O)N1CCCC(C(=O)NCCc2ccc(Cl)cc2)C1 (stereo not drawn) | inactive |  |  | 
42 | CC(=O)c1ccc(NC(=O)Cn2cnc(S(=O)(=O)N3CCOCC3)c2)cc1 | inactive | -2.31% |  | 
43 | Clc1ccc(-n2ncc3c(NCc4cccnc4)ncnc32)cc1Cl | 13 µM (active) | -22.6% |  | 
44 | CCN(C(=O)COC(=O)/C(=C/c1ccccc1)n1nnnc1C)C1CCCCC1 | 7.31 µM (active) | -1.15% |  | 
45 | CN(CCCN1CCOCC1)C(=O)c1cc(COc2c(F)cccc2F)on1 | inactive |  |  | 
46 | Cc1cc(Br)c2nc3c(c(C(=O)O)c2c1)CCCCC3 | inactive | -0.276% |  | 

Row | SMILES | Potency | cell number change | outcome | lipid storage change, negative = inhibition
47 | O=C(NC(NC(=S)Nc1c(Cl)cccc1Cl)C(Cl)(Cl)Cl)c1cccc([N+](=O)[O-])c1 (stereo not drawn) | 3.66 µM (active) | 18.3% |  | 
48 | COc1ccc(N(C)S(=O)(=O)c2cccc(C(=O)Nc3nnc(C)s3)c2)cc1 | inactive | -20.6% |  | 
49 | Cc1ccc(SC(C)C(=O)Nc2ncn[nH]2)cc1 (stereo not drawn) | inactive |  |  | 
50 | CCN1CCN(S(=O)(=O)c2ccc(Cl)c(C(=O)N(C)C(c3ccccc3)c3ccccc3)c2)CC1 | inactive |  |  | 
51 | O=[N+]([O-])c1cccc(-c2nc(-c3ccccc3)c(-c3cccs3)[nH]2)c1 | inactive | -14.7% |  | 
52 | O=C(CN1C(=O)/C(=C2\SC(=S)N(C3CCS(=O)(=O)C3)C2=O)c2ccccc21)Nc1ccccc1 (stereo not drawn) | inactive | -3.03% |  | 
53 | CC12CN3CC(C)(CN(C1)C3c1ccc(F)cc1)C2 (stereo not drawn) | 0.731 µM (active) | -6.72% |  | 
54 | CCOc1ccccc1CNC(=O)CCC(=O)N1Cc2ccccc2Oc2ncccc21 | inactive | -10.6% |  | 
55 | COc1ccccc1OCC(=O)Nc1cc(NC(=O)COc2ccccc2OC)cc(C(=O)O)c1 | inactive | -10.7% |  | 
56 | O=C(NC(Nc1nc2ccc([N+](=O)[O-])cc2s1)(C(F)(F)F)C(F)(F)F)c1cccnc1 | inactive | -11% |  | 
57 | Clc1ccc(C2=CSC3=Nc4cccc5cccc(c45)N23)cc1 | 0.13 µM (active) | -10.2% |  | 
58 | CC1(OC(=O)C2CCCC2)C(=O)C=C2C=C(c3ccsc3)N(CCCCO)C=C2C1=O (stereo not drawn) | inactive | -2.75% |  | 
59 | O=C(CSc1ncnc2scc(-c3ccc(F)cc3)c12)c1ccc2c(c1)OCCO2 | inactive | 7.81% |  | 
60 | Nc1nnc(SCC(=O)Nc2ccc(S(=O)(=O)N3CCOCC3)cc2)s1 | inactive |  |  | 
61 | CCOC(=O)C1CCN(c2nc(-c3ccc(C)cc3)nc3ccccc23)CC1 | inactive | -12.1% |  | 
62 | Cc1ccc(Cl)cc1N(CC(=O)NC1CCCC1)C(=O)c1csnn1 | 0.82 µM (active) | 11.3% |  | 
63 | Cc1ccc(C)c(NC(=S)NCC(c2ccccc2)N(C)C)c1 (stereo not drawn) | inactive |  |  | 
64 | COC(=O)c1ccccc1NC(=O)C1CCCO1 (stereo not drawn) | inactive | -0.0238% |  | 
65 | COc1ccc(N(CC(=O)N2CCN(Cc3ccc4c(c3)OCO4)CC2)S(C)(=O)=O)cc1OC | inactive | 14.4% |  | 
66 | O=C(NC1CCCCC1)C1CCN(C(=O)c2ccccc2Cl)CC1 | inactive | -4.35% |  | 
67 | COc1cccc(C2=NOC(C(=O)Nc3ccc4c(c3)OCO4)C2)c1 (stereo not drawn) | inactive | 7.67% |  | 
68 | COc1ccc(Oc2coc3c(CN4CCOCC4)c(O)ccc3c2=O)cc1 | inactive | 10.6% |  | 
69 | Cc1ccc(-c2nc(NC(=O)c3nn(C)cc3[N+](=O)[O-])sc2C)cc1 | inactive | 27.2% |  | 

Row | SMILES | Potency | cell number change | outcome | lipid storage change, negative = inhibition
70 | COC(=O)c1cc(OC)c(OC)c(OC)c1NC(=O)c1ccc(S(=O)(=O)N(C)C)cc1 | inactive | -4.59% |  | 
71 | CCCCCN(C(=O)CN1CCC(Cc2ccccc2)CC1)c1c(N)n(CCCC)c(=O)[nH]c1=O | inactive | 27.6% |  | 
72 | Cc1nc2c(n1O)CCC/C2=N\O | inactive | -1.11% |  | 
73 | COc1ccccc1N(CC(=O)Nc1ccc(Cc2ccncc2)cc1)S(=O)(=O)c1ccccc1 | 7.31 µM (active) | 27.6% |  | 
74 | Cc1cc(C)cc(NC(=O)c2cc3c(=O)n4ccccc4nc3s2)c1 | 6.51 µM (active) | -3.42% |  | 
75 | CS(=O)(=O)c1cccc(C(=O)NCc2ccccc2)c1 | inactive |  |  | 
76 | Cc1ccc(CS(=O)(=O)c2ncc(Cl)c(C(=O)Nc3ccc(OC(F)F)cc3)n2)cc1 | 1.16 µM (active) |  |  | 
77 | N=c1oc2ccc(Br)cc2cc1C(=O)NC1CCCCCC1 | inactive | -5.41% |  | 
78 | Cc1[nH]n(-c2ccc([N+](=O)[O-])cc2)c(=O)c1C=NCC1CCCO1 (stereo not drawn) |  |  | inactive [at 9.22 µM] | 
79 | CC[n+]1c(C)n(-c2ccccc2)c2ccc(C(=O)OC)cc21 | inactive | 6.2% |  | 
80 | CSC1=NC(NCCCO)c2c(sc3c2CC(C)(C)OC3)N1 (stereo not drawn) | inactive | -5.44% |  | 
81 | COc1ccc(S(=O)(=O)NCCc2c[nH]c3ccc(Cl)cc23)cc1 | 20.6 µM (active) |  |  | 
82 | N=c1oc2ccccc2cc1C(=O)Nc1ccc(F)cc1 | inactive | 0.805% |  | 
83 | COc1ccc(N(CC(=O)N/N=C/c2cccnc2)S(=O)(=O)c2ccc(C)cc2)cc1OC | inactive | -15.9% |  | 
84 | CCc1ccc(C(=O)c2cnc3ccc(OC)cc3c2N2CCN(CC)CC2)cc1 | inactive | -13.9% |  | 
85 | O=C(CCCCCNC(=O)N1CCn2c1nc1ccccc12)NCc1ccccc1 | inactive | 11.3% |  | 
86 | COc1ccc(OC)c(S(=O)(=O)Nc2ccc3oc(C)c(C(C)=O)c3c2)c1 | inactive | -9.21% |  | 
87 | COc1ccccc1NC(=O)COC(=O)CCn1c(C)csc1=O |  | -23.2% |  | 22.3% [at 0.0737 µM] (inactive)
88 | Cc1ccc(OCCCCNC2CCCCC2)c(C)c1 | inactive |  |  | 
89 | COc1ccccc1CNS(=O)(=O)c1c(C)[nH]c(C)c1C(=O)N1CCCCC1 | 18.4 µM (active) | -19.3% |  | 
